Experimental data published in PubChem BioAssay (NCATS).
Several values for one entry are separate records, joined by “and”; a condition that tells them apart may be missing. Equal values may be shown once. Inconclusive results are not listed. The source holds several records for some structures; these can differ, active in one and inactive in another. Activity calls are given as the source filed them. Unless noted, calls come from the whole dose curve; as a rule, active = well fitted curve in either direction with a large enough effect (not every such curve was filed as active); inconclusive = small, poorly fitted or top-dose-only effect, or another doubt; inactive = flat fitted curve, though single readings scatter.

How the values were obtained:
[1] = AP1 Signaling Pathway (AID 357); conditions: ME-180 (cervical carcinoma) AP-1-bla reporter, EGF-induced, beta-lactamase ratio, 5 h;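 note: ME-180 reporter cells stimulated with EGF at its EC50 level; % is set by controls: 0 for no effect and ±100 for the full control effect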
Outline: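 First, ME-180 AP-1-bla cells were cultured overnight at 37 °C in low-serum Opti-MEM. Next, titrated compounds with EC50 EGF were incubated 5 hours. Finally, CCF4 was added for 2.5 hours and the 460/530 nm ratio recorded.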

[2] = molecular target: Cytochrome P450 1A2 (Homo sapiens) (UniProt P05177); test: p450-cyp1a2 (AID 410; calls by dose curve; note: potency is the fitted concentration of half-maximal effect;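 for activity change, negative = inhibition: -100% = full effect of reference inhibitor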)
Outline: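 Luminescent readout of luciferin formed from Luciferin-ME by human CYP1A2; data normalized against complete inhibition by 57 uM furafylline. Enzyme 20nM, substrate 100uM at Km, 100mM KPO4 buffer, 60 min reaction at room temperature.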

[3] = NFAT Signaling Pathway (AID 444); conditions: Jurkat NFAT-bla M1, carbachol, beta-lactamase ratio, 5 h;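 note: carbachol stimulus at about its EC50 of 1 µM final; % is set by controls: 0 for no effect and ±100 for the full control effect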
Outline: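 Jurkat cells carrying an NFAT-driven β-lactamase reporter and co-transfected muscarinic M1 receptor were treated with compound plus carbachol (1 uM final, an EC50 level) for 5 h at 37 °C. CCF4 loading followed for 1 h at RT; 460/530 nm ratio gave %activity.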

[4] = molecular target: Lysosomal acid glucosylceramidase (Homo sapiens) (UniProt P04062); test: Glucocerebrosidase-p2 (AID 348; in the data active = potency below about 10 µM; note: potency is the fitted concentration of half-maximal effect); conditions: purified GBA, blue fluorogenic substrate, 40 min
Description: Beta-glucocerebrosidase catalyzes the hydrolysis of beta-glucocerebroside to glucose and ceramide. The inherited deficiency of beta-glucocerebrosidase results in Gaucher disease, which is characterized by a wide variety of symptoms including hepatosplenomegaly, anemia, thrombocytopenia, bony lesions and bone marrow infiltration with characteristic storage cells, known as Gaucher cells. There are also forms of the disorder affecting the central nervous system. Patients with the same genotypes can manifest with diverse clinical presentations and it is believed that improper folding and trafficking of beta-glucocerbrosidase may contribute to the phenotypes observed.
Low molecular weight molecules, acting as chaperones, may potentially restore trafficking of misfolded beta-glucocerebrosidase from the endoplasmic reticulum to the lysosomes, thereby enhancing functional lysosomal beta-glucocerebrosidase activity.
Using normal beta-glucocerebrosidase, an assay was developed to screen for small molecule inhibitors that could potentially act as molecular chaperones on the mutant forms [developed with NIH investigator Dr. Ellen Sidransky#s laboratory]. Two pro-fluorescent substrates were chosen for two screens against a small molecule library. […]
Blue fluorescence substrate assay: […]
Read the plate in Viewlux plate reader (Ex=365(10) and Em=440(10)).

[5] = Cell Viability - BJ (AID 421; calls by dose curve;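 note: potency is the fitted concentration of half-maximal effect; cells exposed to compound for 40 hours at 37 °C before readout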); conditions: BJ fibroblast viability, qHTS
Outline: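 Luminescent ATP signal (CellTiter-Glo, 20 min at room temperature) served as the read-out of viable BJ cells after 40 hours of compound treatment. Responses were scaled between DMSO and 100 uM tamoxifen, and AC50 values were obtained by Hill modeling.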

[6] = Cell Viability - Jurkat (AID 426;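 active = dose-dependent loss of cell ATP signal giving a full or clear fitted curve, ranked by lower potency value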;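 note: potency is the fitted concentration of half-maximal effect; cells exposed to compound for 40 hours at 37 °C before ATP read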); conditions: qHTS
Outline: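 qHTS, 1536-well; Jurkat E6-1, 5000 cells/well, complete medium; cpd 40 hr, 37 °C; CellTiter-Glo 20 min RT; luminescence. AC50 by Hill fit.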

[7] = Cell Viability - Hek293 (AID 427;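 active = compounds whose dose-response curve shows a full or clear partial loss of cell viability, called from curve shape rather than a numeric limit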;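 note: potency is the fitted concentration of half-maximal effect; cells exposed to compound for 40 hours at 37 °C before reading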); conditions: qHTS
Outline: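 Luminescent ATP read-out (CellTiter-Glo, 20 min RT) after 40 hr compound exposure at 37 °C in complete medium. Signal normalized to DMSO (basal) and 100 uM tamoxifen (100% inhibition); concentration-response fitted with the standard Hill equation to give AC50.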

[8] = Cell Viability - MRC5 (AID 434; calls by dose curve;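 note: potency is the fitted concentration of half-maximal effect; cells exposed to compound for 40 hours at 37 °C; potency reflects cytotoxicity seen as loss of intracellular ATP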); conditions: MRC5 lung fibroblast viability, qHTS
Outline: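 MRC5 normal human lung fibroblasts (1500/well) were treated with compounds for 40 hr at 37 °C in complete medium, and viable cells were measured as intracellular ATP by CellTiter-Glo luminescence. AC50 came from Hill fits, normalized to DMSO and 100 uM tamoxifen.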

[9] = Cell Viability - SK-N-SH (AID 435; calls by dose curve; note: potency is the fitted concentration of half-maximal effect); conditions: SK-N-SH neuroblastoma cell viability qHTS
Outline: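 qHTS cytotoxicity: CellTiter-Glo ATP luminescence after 40 h compound exposure of human neuroblastoma SK-N-SH cells at 37 °C. AC50 derived by Hill-equation fitting, with DMSO as basal and 100 uM tamoxifen as full inhibition.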

[10] = Cell Viability - HepG2 (AID 433; calls by dose curve;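 note: potency is the fitted concentration of half-maximal effect; potency for ATP loss meaning cytotoxicity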); conditions: qHTS
Outline: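 Cytotoxicity read as ATP loss (CellTiter-Glo luminescence) after 40 hr compound exposure of HepG2, 1500 cells/well, 37 °C. AC50 by Hill equation; 0% set by DMSO, 100% inhibition by 100 uM tamoxifen.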

[11] = at 17.2 µM (top of the series) unless noted

Sequence of Cytochrome P450 1A2 (Homo sapiens) (P05177 whole entry, looked up): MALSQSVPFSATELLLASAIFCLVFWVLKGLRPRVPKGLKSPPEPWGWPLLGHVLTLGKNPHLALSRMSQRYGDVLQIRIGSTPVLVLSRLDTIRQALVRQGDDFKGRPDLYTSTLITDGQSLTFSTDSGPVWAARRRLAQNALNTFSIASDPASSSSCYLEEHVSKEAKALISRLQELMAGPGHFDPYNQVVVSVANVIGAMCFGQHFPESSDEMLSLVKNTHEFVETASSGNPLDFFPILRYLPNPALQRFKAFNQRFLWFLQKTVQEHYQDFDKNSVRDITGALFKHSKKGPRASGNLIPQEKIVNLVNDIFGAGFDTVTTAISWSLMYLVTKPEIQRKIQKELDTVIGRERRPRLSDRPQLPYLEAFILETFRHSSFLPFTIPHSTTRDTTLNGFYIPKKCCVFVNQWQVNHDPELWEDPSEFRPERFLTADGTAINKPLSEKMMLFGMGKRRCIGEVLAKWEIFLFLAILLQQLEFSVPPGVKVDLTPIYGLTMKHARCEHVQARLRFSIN
Sequence of Lysosomal acid glucosylceramidase (Homo sapiens) (P04062 whole entry, looked up): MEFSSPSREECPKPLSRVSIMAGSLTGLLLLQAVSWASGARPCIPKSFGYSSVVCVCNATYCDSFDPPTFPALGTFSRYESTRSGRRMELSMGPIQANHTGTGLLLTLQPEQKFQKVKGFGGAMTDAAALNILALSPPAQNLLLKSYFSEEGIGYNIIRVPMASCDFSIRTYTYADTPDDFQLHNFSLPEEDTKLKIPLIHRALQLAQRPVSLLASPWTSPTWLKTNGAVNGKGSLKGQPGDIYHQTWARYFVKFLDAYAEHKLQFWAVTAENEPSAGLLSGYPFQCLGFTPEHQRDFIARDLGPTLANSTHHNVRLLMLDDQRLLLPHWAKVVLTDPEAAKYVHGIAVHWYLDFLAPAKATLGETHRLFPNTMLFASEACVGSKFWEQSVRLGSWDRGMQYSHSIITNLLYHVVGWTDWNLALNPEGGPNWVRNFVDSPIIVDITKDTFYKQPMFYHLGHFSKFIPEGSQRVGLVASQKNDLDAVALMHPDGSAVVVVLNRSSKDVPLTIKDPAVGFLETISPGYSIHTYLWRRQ

Cc1ncc(CO)c(CO)c1O
activity change, negative = inhibition [1, 11]: -2.02% (inactive)
Potency [2]: inactive

CC1(C)O[C@@H]2C[C@H]3[C@@H]4C[C@H](F)C5=CC(=O)C=C[C@]5(C)[C@@]4(F)[C@@H](O)C[C@]3(C)[C@]2(C(=O)CO)O1
activity change, negative = inhibition [1, 11]: -7.62% (inactive)
activity change, negative = inhibition ([3]; at 17.2 µM (top of the series)): 22.4% (inactive)

O=C(CCCCC(=O)Nc1c(I)cc(I)c(C(=O)O)c1I)Nc1c(I)cc(I)c(C(=O)O)c1I
activity change, negative = inhibition [1, 11]: 2.09% (inactive)
Potency [2]: inactive
activity change, negative = inhibition ([3]; at 17.2 µM (top of the series)): 0.68% (inactive)

C[N+](C)(C)CCO
activity change, negative = inhibition [1, 11]: 0.911% [at 38 µM] (inactive)
Potency [2]: inactive
activity change, negative = inhibition ([3]; at 38 µM (top of the series)): 2.35% (inactive)

CC1(C)O[C@@H]2C[C@H]3[C@@H]4CCC5=CC(=O)C=C[C@]5(C)[C@@]4(F)[C@@H](O)C[C@]3(C)[C@]2(C(=O)CO)O1
activity change, negative = inhibition [1, 11]: 4.43% (inactive)

CC(=O)OCC[N+](C)(C)C
activity change, negative = inhibition [1, 11]: -2.55% (inactive)
activity change, negative = inhibition ([3]; at 17.2 µM (top of the series)): 122% [activator] (active)

CC(=O)[C@@]1(O)CC[C@H]2[C@@H]3C[C@H](C)C4=CC(=O)CC[C@]4(C)[C@H]3CC[C@@]21C
activity change, negative = inhibition [1, 11]: 16% (inactive)
activity change, negative = inhibition ([3]; at 17.2 µM (top of the series)): 19.2% (inactive)

CN(C(=O)C(Cl)Cl)c1ccc(OC(=O)c2ccco2)cc1
activity change, negative = inhibition [1, 11]: 4.41% (inactive) and 1.4% (inactive)
Potency [2]: inactive
activity change, negative = inhibition ([3]; at 17.2 µM (top of the series)): 3.31% (inactive) and -29.1% (inactive)

CN(C)c1cc2c(Nc3ccc4c(cnn4Cc4ccccc4)c3)ncnc2cn1
activity change, negative = inhibition [1, 11]: -107% [at 38 µM] (active)
Potency [2]: 7.94 µM (active)

Brc1ccc([C@H]2CN3CCSC3=N2)cc1
activity change, negative = inhibition [1, 11]: 10.4% [at 38 µM] (inactive)
Potency [2]: 15.8 µM (active)
activity change, negative = inhibition ([3]; at 38 µM (top of the series)): -10.1% (inactive)

C[C@H]1C[C@@H]2[C@H]([C@@H](O)C[C@@]3(C)[C@H]2CC[C@]3(O)C(=O)CO)[C@@]2(C)C=CC(=O)C=C12
activity change, negative = inhibition [1, 11]: 4.57% (inactive)
activity change, negative = inhibition ([3]; at 17.2 µM (top of the series)): 17.5% (inactive)

OCCOCCN1CCN(C(c2ccccc2)c2ccc(Cl)cc2)CC1 (configuration not stated)
activity change, negative = inhibition [1, 11]: 3.37% (inactive)

CN1CCCN(C(c2ccccc2)c2ccc(Cl)cc2)CC1 (configuration not stated)
activity change, negative = inhibition [1, 11]: 14.9% (inactive)
activity change, negative = inhibition ([3]; at 17.2 µM (top of the series)): -95.8% (active)

NC(N)=NCCCCN=C(N)N
activity change, negative = inhibition ([1]; at 17.2 µM (top of the series)): 10.4% (inactive)
activity change, negative = inhibition ([1]; at 38 µM (top of the series)): -0.239% (inactive)
activity change, negative = inhibition ([3]; at 17.2 µM (top of the series)): 8.46% (inactive)
activity change, negative = inhibition ([3]; at 38 µM (top of the series)): -22% (inactive)

COc1ccccc1N1CCN(CCN2C(=O)CC3(CCCC3)CC2=O)CC1
activity change, negative = inhibition [1, 11]: -25.1% [at 38 µM] (inactive)
Potency [2]: 31.6 µM (active) and inactive
activity change, negative = inhibition ([3]; at 38 µM (top of the series)): -25.7% (inactive)

CCCCCC(=O)O[C@]1(C(C)=O)CC[C@H]2[C@@H]3CCC4=CC(=O)CC[C@]4(C)[C@H]3CC[C@@]21C
activity change, negative = inhibition [1, 11]: -2.44% (inactive)

CC(=O)Nc1c(I)c(NC(C)=O)c(I)c(C(=O)O)c1I
activity change, negative = inhibition [1, 11]: -1.8% (inactive)
activity change, negative = inhibition ([3]; at 17.2 µM (top of the series)): -7.63% (inactive)

O=C(O)/C=C(\CC(=O)O)C(=O)O
Potency [4]: > 11.4 µM (inactive)
activity change, negative = inhibition [1, 11]: 3.65% [at 7.69 µM] (inactive)
Potency [2]: inactive
activity change, negative = inhibition ([3]; at 7.69 µM (top of the series)): 26.4% (inactive)

CC(NCCC(c1ccccc1)c1ccccc1)c1ccccc1 (configuration not stated)
activity change, negative = inhibition [1, 11]: 12.2% (inactive)

C[C@]12CCC(=O)C=C1CC[C@@H]1[C@@H]2[C@@H](O)C[C@@]2(C)[C@H]1CC[C@]2(O)C(=O)COC(=O)CCC(=O)O
activity change, negative = inhibition [1, 11]: -1.32% (inactive) and 11.9% (inactive)
activity change, negative = inhibition ([3]; at 17.2 µM (top of the series)): 10.9% (inactive)

O=C1NC(c2cccc([N+](=O)[O-])c2)=CCN1c1ccccc1O
activity change, negative = inhibition [1, 11]: -12.2% [at 38 µM] (inactive)
activity change, negative = inhibition ([3]; at 38 µM (top of the series)): 4.96% (inactive)

CCOC(=O)NNc1nncc2ccccc12
activity change, negative = inhibition [1, 11]: -6.72% (inactive)
Potency [2]: 5.01 µM (active)
activity change, negative = inhibition ([3]; at 17.2 µM (top of the series)): 1.79% (inactive)

OC(CCCN1CCCCC1)(c1ccccc1)c1ccccc1
activity change, negative = inhibition [1, 11]: 26.6% (inactive)
Potency [2]: inactive

CCCC(=O)O[C@]1(C(=O)CCl)[C@@H](C)C[C@H]2[C@@H]3CCC4=CC(=O)C=C[C@]4(C)[C@@]3(F)C(=O)C[C@@]21C
activity change, negative = inhibition [1, 11]: 2.19% (inactive)

CCN(CC)CCOc1ccc(/C(=C(\Cl)c2ccccc2)c2ccccc2)cc1
activity change, negative = inhibition [1, 11]: 9.05% (inactive)
Potency [2]: 12.6 µM (active)
activity change, negative = inhibition ([3]; at 17.2 µM (top of the series)): -12.4% (inactive)

C[C@@H](C1=C(CCN(C)C)Cc2ccccc21)c1ccccn1
Potency [2]: 20 µM (active)

Nc1ccc(O)cc1
Potency [5]: 62.8 µM (active)
Potency [6]: 38.6 µM (active)
Potency [7]: 47.3 µM (active)
Potency [8]: 53.3 µM (active)
Potency [9]: 43 µM (active)

COc1cc(C=O)ccc1O
Potency [5]: > 92 µM (inactive)
Potency [6]: > 92 µM (inactive)
Potency [7]: > 92 µM (inactive)
Potency [10]: > 92 µM (inactive)
Potency [8]: > 92 µM (inactive)
Potency [9]: > 92 µM (inactive)

CCCCC(CC)COC(=O)c1ccccc1C(=O)O (configuration not stated)
Potency [5]: > 92 µM (inactive)
Potency [6]: > 92 µM (inactive)
Potency [7]: > 92 µM (inactive)
Potency [10]: > 92 µM (inactive)
Potency [8]: > 92 µM (inactive)
Potency [9]: > 92 µM (inactive)

Cc1cc(C(C)(C)C)c(O)c(C(C)(C)C)c1
Potency [5]: > 92 µM (inactive)
Potency [6]: > 92 µM (inactive)
Potency [7]: > 92 µM (inactive)
Potency [10]: > 92 µM (inactive)
Potency [8]: > 92 µM (inactive)
Potency [9]: > 92 µM (inactive)

CC(C)N(CCC(=O)c1ccc2ccccc2c1)Cc1ccccc1
Potency [2]: 3.98 µM (active) and 2.51 µM (active)

OCc1c[nH]c2ccccc12
Potency [5]: > 92 µM (inactive)
Potency [6]: > 92 µM (inactive)
Potency [7]: > 92 µM (inactive)
Potency [10]: > 92 µM (inactive)
Potency [8]: > 92 µM (inactive)
Potency [9]: > 92 µM (inactive)
